# Measurements published in PubChem BioAssay (NCI).
# About 79,000 compounds went through this panel and 15% of them were active in at least one assay; those are over-represented in the sample as a whole. Unmarked numbers belong to inactive results. Activity calls are given as the source filed them. Cut-off read from the data, not from the text of the source: active = growth inhibition above about 70%; inactive = the rest.
# Test: NCI Yeast Anticancer Drug Screen. Data for the mec2-1 strain (AID 157)
# Settings: S. cerevisiae mec2-1 strain, at 50.0 µM, stronger effect = higher value
# Method in brief: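 Mutant yeast (mec2-1) grown with compound; growth inhibition relative to vehicle control reported.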
row,Compound,growth inhibition
1,CCSC1(SCC)C(=O)OC2=C(CCCC2)C1N1CCOCC1 (stereo not given),14.2%
2,NC(=O)C(CCc1cccc2ccccc12)c1ccccc1 (stereo not given),94.5% (active)
3,NC(CCCCCC(N)C(=O)O)C(=O)O (stereo not given),9.1%
4,CN(C)CC(CN(C)C)C(=O)C1CCCCC1,94.7% (active)
5,O=C1/C(=C/c2ccc([N+](=O)[O-])cc2)Sc2scc(-c3cccc([N+](=O)[O-])c3)[n+]21,89.5% (active)
6,CC(C)(C)c1cc(C(P(=O)(c2ccccc2)c2ccccc2)P(=O)(c2ccccc2)c2ccccc2)cc(C(C)(C)C)c1O,93.7% (active)
7,COC(=O)c1cc(=O)n(-c2ccccc2C(F)(F)F)c(SC)n1,99.5% (active)
8,CSC(SC)=C1C(=O)NC(Cc2ccccc2)C1=O (stereo not given),36.1%
9,c1ccc(C(c2ccccc2)c2ccc3ccccc3n2)cc1,40.8%
10,CN(C)c1nc(N(C)C)nc([N+](C)(C)C)n1,98% (active)
11,CCCNC(=S)N/N=C(/C)c1nccc2ccccc12,20.4%
12,OC(CN1CCc2ccccc2C1)c1ccc2ccccc2c1 (stereo not given),50.5%
13,Nc1nc(N)c2nc(CNc3ccc(C(=O)NC(CCC(=O)O)C(=O)O)cc3)ccc2n1 (stereo not given),64.2%
14,O=c1c2ccccc2c2ccccc2n1O,97% (active)
15,CC(=O)N1c2ccccc2Sc2ccc3ccc(C(=O)CCl)cc3c21,90.5% (active)
16,CC(NNC(=S)N1CC2CCC(CC2)C1)c1nccc2ccccc12 (stereo not given),99% (active)
17,O=C1O/C(=C(\Cc2ccccc2)c2ccccc2)N(c2ccccc2)C1=O,18.6%
18,S=c1sc2ccccc2n1C=Nc1ccccc1,98.8% (active)
19,CSc1nc(NC2OC(CO)C(O)C(O)C2O)c(Cl)c(=O)[nH]1 (stereo not given),4.45%
20,C=CCN1/C(=C\C=C\c2ccc3cc(C)ccc3[n+]2CC=C)C=Cc2cc(C)ccc21,91.1% (active)

row,Compound,growth inhibition
1,S=c1[nH]nc(SCc2ccc(Cl)c(Cl)c2)c2[nH]cnc12,9.2%
2,Nc1ccc(C(=O)/C=C/c2ccccn2)cc1,31.4%
3,CCOC(=O)C(C(=O)O)(C(c1ccccc1)c1ccccc1)C(c1ccccc1)c1ccccc1,99.5% (active)
4,CSC(=S)n1nc(-c2ccccc2)c(N=Nc2ccc(Br)cc2)c1-c1ccccc1,23.9%
5,COc1ccc([N+](=O)[O-])cc1Nc1c2ccccc2nc2ccccc12,64.2%
6,C=CCN1/C(=C/C=C\c2sc3ccccc3[n+]2CC=C)Sc2ccccc21,93.6% (active)
7,COc1ccc(/C=C/C(C(=O)O)C(=O)O)cc1,76% (active)
8,CN(C)C(=O)c1cc(Br)cc(-c2ccccc2)c1O,73% (active)
9,Cc1cc(N=[N+]=[N-])c2cc(C3CCCCC3)ccc2n1,78.8% (active)
10,[Cu+2].[O-]/N=C/c1cccc(O)c1[O-].[O-]/N=C/c1cccc(O)c1[O-],96.7% (active)
11,c1ccc(Cn2nnc(-c3ccccc3)c2-c2ccccc2)cc1,87.6% (active)
12,CCOc1ccc2nc(Cl)sc2c1,89.8% (active)
13,CCOC(=O)c1sc2c(c1O)c(=O)n(-c1ccccc1)c(=S)n2-c1ccccc1,95.8% (active)
14,O=C(O)c1c[nH]c2cc(Cl)ccc2c1=O,-20.9%
15,Cc1cc2c(cc1O)CC[C@@H]1[C@@H]2CC[C@]2(C)[C@@H](O)CC[C@@H]12,35.2%
16,NC(=O)NOCC1NC(=O)NC1=O (stereo not given),-13.1%
17,CCOC(=O)c1cnc2cc3cccccc3n2c1=O,42.5%
18,CC(CO)CCC(=O)C(C)C1C(=O)CC2CC3CC(O)CCC3(C)CC21C (stereo not given),81% (active)
19,N#CSC#Cc1ccc(C#CSC#N)cc1,84.5% (active)
20,CCS/C(SC)=C(/c1ccccc1)[P+](c1ccccc1)(c1ccccc1)c1ccccc1,94.3% (active)

# Test: NCI Yeast Anticancer Drug Screen. Data for the sgs1 mgt1 strain (AID 161);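 note: 0% = growth of cultures given vehicle only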
# Settings: S. cerevisiae sgs1 mgt1 strain, at 5.0 µM (retest, dose inferred, filed as 0.5), stronger effect = higher value
# Method in brief: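 Yeast cells carrying a defined DNA-repair defect were exposed to test compounds. Growth inhibition was measured relative to vehicle-treated controls.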
row,Compound,growth inhibition
1,CCSC1(SCC)C(=O)OC2=C(CCCC2)C1N1CCOCC1 (stereo not given),0%
2,NC(=O)C(CCc1cccc2ccccc12)c1ccccc1 (stereo not given),-6%
3,NC(CCCCCC(N)C(=O)O)C(=O)O (stereo not given),-66%
4,CN(C)CC(CN(C)C)C(=O)C1CCCCC1,-9%
5,O=C1/C(=C/c2ccc([N+](=O)[O-])cc2)Sc2scc(-c3cccc([N+](=O)[O-])c3)[n+]21,96% (active)
6,CC(C)(C)c1cc(C(P(=O)(c2ccccc2)c2ccccc2)P(=O)(c2ccccc2)c2ccccc2)cc(C(C)(C)C)c1O,-8%
7,COC(=O)c1cc(=O)n(-c2ccccc2C(F)(F)F)c(SC)n1,43%
8,CSC(SC)=C1C(=O)NC(Cc2ccccc2)C1=O (stereo not given),0%
9,c1ccc(C(c2ccccc2)c2ccc3ccccc3n2)cc1,-4%
10,CN(C)c1nc(N(C)C)nc([N+](C)(C)C)n1,-1%
11,CCCNC(=S)N/N=C(/C)c1nccc2ccccc12,7%
12,OC(CN1CCc2ccccc2C1)c1ccc2ccccc2c1 (stereo not given),34%
13,Nc1nc(N)c2nc(CNc3ccc(C(=O)NC(CCC(=O)O)C(=O)O)cc3)ccc2n1 (stereo not given),18%
14,O=c1c2ccccc2c2ccccc2n1O,93% (active)
15,CC(=O)N1c2ccccc2Sc2ccc3ccc(C(=O)CCl)cc3c21,92% (active)
16,CC(NNC(=S)N1CC2CCC(CC2)C1)c1nccc2ccccc12 (stereo not given),98% (active)
17,O=C1O/C(=C(\Cc2ccccc2)c2ccccc2)N(c2ccccc2)C1=O,0%
18,S=c1sc2ccccc2n1C=Nc1ccccc1,-1%
19,CSc1nc(NC2OC(CO)C(O)C(O)C2O)c(Cl)c(=O)[nH]1 (stereo not given),-2%
20,C=CCN1/C(=C\C=C\c2ccc3cc(C)ccc3[n+]2CC=C)C=Cc2cc(C)ccc21,90% (active)

row,Compound,growth inhibition
1,S=c1[nH]nc(SCc2ccc(Cl)c(Cl)c2)c2[nH]cnc12,-14%
2,Nc1ccc(C(=O)/C=C/c2ccccn2)cc1,1%
3,CCOC(=O)C(C(=O)O)(C(c1ccccc1)c1ccccc1)C(c1ccccc1)c1ccccc1,98% (active)
4,CSC(=S)n1nc(-c2ccccc2)c(N=Nc2ccc(Br)cc2)c1-c1ccccc1,5%
5,COc1ccc([N+](=O)[O-])cc1Nc1c2ccccc2nc2ccccc12,0%
6,C=CCN1/C(=C/C=C\c2sc3ccccc3[n+]2CC=C)Sc2ccccc21,95% (active)
7,COc1ccc(/C=C/C(C(=O)O)C(=O)O)cc1,6%
8,CN(C)C(=O)c1cc(Br)cc(-c2ccccc2)c1O,3%
9,Cc1cc(N=[N+]=[N-])c2cc(C3CCCCC3)ccc2n1,7%
10,[Cu+2].[O-]/N=C/c1cccc(O)c1[O-].[O-]/N=C/c1cccc(O)c1[O-],-14%
11,c1ccc(Cn2nnc(-c3ccccc3)c2-c2ccccc2)cc1,-6%
12,CCOc1ccc2nc(Cl)sc2c1,6%
13,CCOC(=O)c1sc2c(c1O)c(=O)n(-c1ccccc1)c(=S)n2-c1ccccc1,83% (active)
14,O=C(O)c1c[nH]c2cc(Cl)ccc2c1=O,-8%
15,Cc1cc2c(cc1O)CC[C@@H]1[C@@H]2CC[C@]2(C)[C@@H](O)CC[C@@H]12,-32%
16,NC(=O)NOCC1NC(=O)NC1=O (stereo not given),-16%
17,CCOC(=O)c1cnc2cc3cccccc3n2c1=O,13%
18,CC(CO)CCC(=O)C(C)C1C(=O)CC2CC3CC(O)CCC3(C)CC21C (stereo not given),2%
19,N#CSC#Cc1ccc(C#CSC#N)cc1,100% (active)
20,CCS/C(SC)=C(/c1ccccc1)[P+](c1ccccc1)(c1ccccc1)c1ccccc1,99% (active)
